This is part of a sample that, as a whole, favours compounds with a hit. Of some 83,000 tested, about 20% had one in any assay.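 Each cell line was grown in a 96-well plate and treated with one concentration of compound for 48 hours. Values below 10 were considered active.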 Values without a mark were called inactive. Active and inactive are the calls of the source.

Test systems include NCI-H23 lung; NCI-H226 lung; NCI-H322M lung; HOP-62 NSCLC; NCI-H460 lung; NCI-H522 lung; A549/ATCC NSCLC; 786-0 renal; COLO 205 colon; HOP-92 NSCLC.
Assay in all cases: NCI-60 one-dose screen, 48 h (100 = growth as untreated, 0 = no growth, -100 = all killed)
What all share (conditions): 10 µM unless noted

Consider `Cc1ccc2nc3ccccc3c(NCc3ccccc3)c2c1`, for which the growth in the test on NCI-H23 lung was 35.8%; with NCI-H226 lung it was 49.8%; in the test on NCI-H322M lung, 40.8%; with HOP-62 NSCLC it was 43.5%; in the test on NCI-H460 lung it was 17.1%; in the test with NCI-H522 lung it was 37%. Moreover, the growth in the test with A549/ATCC NSCLC is 40.2%; in the test on 786-0 renal, 34.3%; with COLO 205 colon, 8.06% (active).
Regarding `Cc1nc2ccccc2c(/C=C/c2ccc(Cl)cc2)c1C(=O)/C=C/c1ccc(F)cc1`, the growth with NCI-H23 lung is 17.3%; with NCI-H226 lung, -8.4% (active); in the test with NCI-H322M lung, 51.8%; in the test with HOP-62 NSCLC it was 3.74% (active); with NCI-H460 lung, -66.9% (active); in the test on NCI-H522 lung it was 1.17% (active). Further, the growth with A549/ATCC NSCLC was 74.6%; with 786-0 renal, -24.7% (active); with COLO 205 colon, 13.9%.
`Cc1cccc(NC(=O)CSc2nc3ccccc3[nH]2)c1`: the growth in the test on NCI-H23 lung is 94.6%; with NCI-H226 lung it was 92%; in the test on NCI-H322M lung, 97%; in the test with HOP-62 NSCLC it was 88.7%; with NCI-H460 lung, 105%; in the test with HOP-92 NSCLC it was 88.4%. Besides, the growth with NCI-H522 lung is 90.9%; in the test on A549/ATCC NSCLC it was 101%; with 786-0 renal it was 103%; in the test on COLO 205 colon, 110%.
With `NC1=NCc2nc3ccccc3c(=O)n2C1`, the growth in the test with NCI-H23 lung is 96.6%; in the test on NCI-H226 lung, 94.9%; with NCI-H322M lung, 110%; in the test with HOP-62 NSCLC, 98.4%; with NCI-H460 lung it was 111%; with HOP-92 NSCLC it was 67.5%. Besides, the growth was 91.6% in the test with NCI-H522 lung, 93.9% in the test on A549/ATCC NSCLC, 97.6% in the test with 786-0 renal and 124% in the test on COLO 205 colon.
On to `CC(=O)N1N=C(c2ccc(Nc3nc(Nc4ccc(F)cc4)nc(Nc4ccc(F)cc4)n3)cc2)CC1c1cccc([N+](=O)[O-])c1` (stereo not given), for which the growth with NCI-H23 lung is 78.9%; in the test on NCI-H226 lung, 101%; in the test with NCI-H322M lung it was 85.6%; with HOP-62 NSCLC, 82%; in the test on NCI-H460 lung it was 102%; in the test with HOP-92 NSCLC, 71.2%. The growth with NCI-H522 lung was 77%; in the test on A549/ATCC NSCLC, 91.1%; in the test on 786-0 renal, 86.4%; with COLO 205 colon it was 84.9%.
For the molecule `CC(=O)OC[C@H]1OC(Sc2sc(C(=O)c3ccc(Br)cc3)c(N)c2-c2nc3ccccc3s2)[C@H](OC(C)=O)[C@@H](OC(C)=O)[C@@H]1OC(C)=O` (stereo not given in full), the growth in the test with NCI-H23 lung was 23.8%; with NCI-H226 lung, 28.1%; with NCI-H322M lung, 83.5%; in the test on HOP-62 NSCLC it was 63.8%; in the test with NCI-H460 lung, 44.3%; with HOP-92 NSCLC it was 81.7%. Besides, the growth with NCI-H522 lung was 63.8%; in the test with A549/ATCC NSCLC, 71.5%; in the test on 786-0 renal, 62.7%; in the test with COLO 205 colon, 85%.
As for `NC(=N\N=C/c1ccccc1[N+](=O)[O-])/C(N)=N\N=C/c1ccccc1[N+](=O)[O-]`, the growth was 104% in the test with NCI-H23 lung; 107% in the test with NCI-H226 lung; 146% in the test on NCI-H322M lung; 94% in the test on HOP-62 NSCLC; 104% in the test with NCI-H460 lung; 89.3% with NCI-H522 lung. Further, the growth with A549/ATCC NSCLC was 114%; in the test on 786-0 renal, 103%; in the test with COLO 205 colon, 109%.
Consider `CN(C)CC1C(=O)O[C@H]2[C@H]1CC/C(COC(=O)c1cc3ccccc3[nH]1)=C\CC[C@@]1(C)O[C@@H]21` (stereo not given in full), for which the growth was 18.5% with NCI-H23 lung; 23.8% in the test on NCI-H226 lung; 86.7% with NCI-H322M lung; 43.4% in the test on HOP-62 NSCLC; -63.8% (active) with HOP-92 NSCLC; -91.2% (active) in the test with NCI-H522 lung. Besides, the values for the growth in the test on A549/ATCC NSCLC, in the test on 786-0 renal and with COLO 205 colon were 11.5%, -81.6% (active) and -63.9% (active), respectively.
`CCCCCCCCCOc1c(OC)cc(C2CC(=O)Nc3c2c(C)nn3-c2nc3ccccc3[nH]2)cc1OC` (stereo not given): the growth in the test on NCI-H23 lung is -50% (active); in the test with NCI-H226 lung it was -61.6% (active); in the test on NCI-H322M lung, -58.1% (active); in the test on HOP-62 NSCLC, -32.9% (active); with HOP-92 NSCLC, -23.4% (active); with NCI-H522 lung, -65.2% (active). The growth with A549/ATCC NSCLC was -56% (active); in the test on 786-0 renal, -70.7% (active); with COLO 205 colon, 3.77% (active).
For the molecule `CCOc1ccccc1-n1c(CN2CCN(C(=O)COc3ccc(CNCCCCCCN4C5CCCC4CC(OC(=O)Nc4cc(C)ccc4OC)C5)cc3)CC2)nc2ccccc2c1=O` (stereo not given), the growth was -82.6% (active) in the test with NCI-H23 lung; -73.5% (active) in the test on NCI-H226 lung; -98.1% (active) with NCI-H322M lung; -92% (active) with HOP-62 NSCLC; -90.2% (active) in the test on HOP-92 NSCLC; -86.7% (active) with NCI-H522 lung. Besides, the growth in the test with A549/ATCC NSCLC was -88.2% (active); in the test with 786-0 renal it was -89.6% (active); with COLO 205 colon, -85.1% (active).
On to `COc1ccc2c(c1)CCCN2c1c2ccccc2nc2ccccc12`, for which the growth was 15.8% in the test on NCI-H23 lung; 12.6% with NCI-H226 lung; 45.9% in the test on NCI-H322M lung; 33.2% in the test on HOP-62 NSCLC; 12.4% in the test with HOP-92 NSCLC; -0.944% (active) in the test on NCI-H522 lung. Moreover, the growth in the test on A549/ATCC NSCLC is 18.5%; in the test on 786-0 renal, 28.9%; with COLO 205 colon, -16.8% (active).
For `CCc1c2c(nc3ccc(OC(=O)OCc4ccc(B5OC(C)(C)C(C)(C)O5)cc4)cc13)-c1cc3c(c(=O)n1C2)COC(=O)[C@]3(O)CC`, the growth is -30.6% (active) in the test on NCI-H23 lung; -59.9% (active) with NCI-H226 lung; 1.92% (active) in the test on NCI-H322M lung; -10.7% (active) with HOP-62 NSCLC; -6.28% (active) with NCI-H460 lung; -28.3% (active) in the test with NCI-H522 lung. Further, the results for the growth in the test on A549/ATCC NSCLC, with 786-0 renal and with COLO 205 colon were 3.37% (active), 11.7% and 7.72% (active), respectively.
For the molecule `COc1ccc(N=Nc2ccc(O)c(=O)cc2)cc1`, the growth in the test with NCI-H23 lung was 2.37% (active); with NCI-H226 lung, 4.29% (active); in the test with NCI-H322M lung, 25.2%; in the test on HOP-62 NSCLC it was 19.1%; in the test on HOP-92 NSCLC it was 19.4%; with NCI-H522 lung, 0.606% (active). Moreover, the values for the growth in the test on A549/ATCC NSCLC, with 786-0 renal and with COLO 205 colon were 5.6% (active), 19.5% and 26.3%, respectively.
As to `CCCCCCCCCCN(CCCCCCCCCC)CC(=O)c1ccc2cc(Br)c3ccccc3c2c1`, the growth was 47.4% in the test with NCI-H23 lung; 99.4% with NCI-H226 lung; 65.7% with NCI-H322M lung; 96.4% in the test on HOP-62 NSCLC; -65.9% (active) with NCI-H460 lung; 63.4% in the test on NCI-H522 lung. In addition, the growth in the test on A549/ATCC NSCLC is 82.3%; in the test with 786-0 renal, 54.1%; in the test on COLO 205 colon, 104%.

For the origin of these results see PubChem BioAssay (NCI).
